Assay results reported in PubChem BioAssay (NCATS).
“And” between values parts separate entries of the source, which are not always exact repeats. Equal values may be shown once. Inconclusive results are not listed. A call without a number means that no potency is given here. The source made the active and inactive calls. Unless noted, calls come from the whole dose curve; as a rule, active = well fitted curve in the direction sought with a large enough effect; inconclusive = small, poorly fitted or top-dose-only effect, or another doubt; inactive = no such curve, though single readings can be large; an effect the other way counts as inactive or inconclusive.

How the values were obtained:
[1] = molecular target: DNA polymerase III PolC-type (Bacillus subtilis (strain 168)) (UniProt P13267); assay: qHTS Validation Assay for the Inhibitors of DNA Replication in Gram-Positive Bacteria (AID 485295); note: potency is the fitted concentration of half-maximal effect
Summary of the method: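 PicoGreen fluorescence (ex 480–485/em 535–540 nm) reports dsDNA synthesized on ssM13Gori template with dNTPs/NTPs. Enzyme: holoenzyme rebuilt from purified PolC, beta subunit, SSB and primase. Compound preincubated before substrate addition; RT throughout.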

[2] = molecular target: Tumor susceptibility gene 101 protein (Homo sapiens) (UniProt Q99816); assay: qHTS Validation Assay for Iinhibitors of HIV-1 Budding by Blocking the Interaction of PTAP/TSG101 (AID 485342; calls by dose curve)
Summary of the method: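 FP read-out: FITC-PTAP peptide, 50 nM final, binding Tsg101 binding domain, 10 uM final; 20 min r.t.; 10 mM HEPES pH 7.5, 0.15 M NaCl, 0.01% Tween 20, 3 mM EDTA, 0.1 mM TCEP.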

[3] = molecular target: Beta-2 adrenergic receptor (Homo sapiens) (UniProt P07550); assay: qHTS validation assay of beta-arrestin-biased ligands of beta2-adrenergic receptor (AID 485366)
Summary of the method: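 Tango cells expressing recombinant beta2-AR and beta-arrestin with tTA-driven luciferase, in DMEM with 1% FBS. Compounds were titrated up to 46 microM for 18 hr at 37 degrees C. Luminescence was read 15 min after substrate; curves were fitted and class-assigned.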

[4] = Quantitative high throughput screen for delayed death inhibitors of the malarial parasite plastid, 96 hour incubation (AID 488745); note: nearly all actives have a fitted effect of over 70% in size; note: potency is the fitted concentration of half-maximal effect
Summary of the method: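 Luciferase-expressing P. falciparum in erythrocytes (2% hematocrit, 0.1% parasitemia) incubated with compound for 96 h at 37 C, 5% CO2, in RPMI 1640 with 0.5% Albumax. Growth inhibition read as decreased luminescence.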

[5] = Quantitative high throughput screen for delayed death inhibitors of the malarial parasite plastid, 48 hour incubation (AID 488752); note: nearly all actives have a fitted effect of over 65% in size; note: potency is the fitted concentration of half-maximal effect
Summary of the method: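 Erythrocytes infected with firefly luciferase-expressing P. falciparum (2% hematocrit, 0.1% parasitemia) cultured with compound for 48 h at 37 C, 5% CO2, in RPMI 1640/0.5% Albumax. Growth inhibition read as loss of luminescence.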

[6] = molecular target: Thioredoxin reductase 1, cytoplasmic (Rattus norvegicus) (UniProt O89049); assay: qHTS Assay for Substrates of Mammalian Selenoprotein Thioredoxin Reductase 1 (TrxR1) (AID 488772);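 note: NADPH fluorescence in the first read after selenite addition and not the 8 min delta; series mostly up to about 57 µM; a drop in NADPH fluorescence below the no-compound background marks a TrxR1 substrate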
Summary of the method: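 Quantitative HTS in Tris-HCl buffer at pH 7.5 with EDTA and Tween-20, using rat TrxR1, 400 uM NADPH and 400 uM selenite (final). A fall in initial NADPH fluorescence relative to background marked substrate behaviour.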

[7] = molecular target: Flap endonuclease 1 (Homo sapiens) (UniProt P39748); assay: qHTS Validation Assay for the Inhibitors of Human Flap endonuclease 1 (FEN1) (AID 488816); note: potency is the fitted concentration of half-maximal effect
Summary of the method: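 Human FEN1 (10 nM) preincubated 15 min at room temperature with compounds, then flap DNA substrate added at 50 nM final. Fluorescence read at 0 and 15 min; concentration-response fitted with four-parameter Hill equation.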

[8] = molecular target: Chromobox protein homolog 1 (Homo sapiens) (UniProt P83916); assay: qHTS Validation Assay for Inhibitors of HP1-beta Chromodomain Interactions with Methylated Histone Tails (AID 488953); note: nearly all actives have a fitted effect of over 50% in size; note: potency is the fitted concentration of half-maximal effect
Summary of the method: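 HP1-beta (50 nM) preformed 30 min with biotinylated H3(1-18)K9me3 peptide (50 nM) in PBS pH 7.4, 0.01% Tween-20. Compounds added for 30 min at room temperature. Complex disruption read by AlphaScreen with streptavidin donor/nickel chelate acceptor beads (10 ug/mL each).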

[9] = molecular target: Methanococcus maripaludis chaperonin (MmCpn) (UniProt Q6LX38); assay: High-Throughput Screening for Modulators of Cytosolic Chaperonin Activity: MmCpn Primary Screen (AID 488978);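 note: 50 nM MmCpn enzyme hydrolysing 30 µM ATP at 37 °C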
Summary of the method: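 ADP formation read by HTRF Transcreener, 665/590 nm emission after 320 nm excitation. Enzyme: archaeal chaperonin at 50 nM final; substrate ATP 30 uM final; 10 min, 37C, after 5 min compound preincubation at RT.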

[10] = molecular target: Thyrotropin receptor (Homo sapiens) (UniProt P16473); assay: qHTS Assay for Antagonists of the Thyroid Stimulating Hormone Receptor (AID 488980); note: series mostly up to about 58 µM
Summary of the method: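 TSHR-HEK293 cells; 70 uM RO 20-1724 PDE inhibitor; compound + EC80 TSH (4 nM final); anti-cAMP cryptate antibody/cAMP-d2 in lysis buffer, 30 min RT; HTRF 665/620 nm read.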

[11] = molecular target: D(1A) dopamine receptor (Homo sapiens) (UniProt P21728); assay: HTS Assay for Allosteric Agonists of the Human D1 Dopamine Receptor: Primary Screen for Agonists (AID 488981)
Summary of the method: (§1)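 Tetracycline-induced HEK293 Trex D1 cells with forced coupling to calcium, loaded with no-wash calcium dye; kinetic fluorescence read 180 s after compound addition for agonism, then a further 180 s after an EC20 dopamine challenge for potentiation.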

[12] = molecular target: D(1A) dopamine receptor (Homo sapiens) (UniProt P21728); assay: HTS Assay for Allosteric Agonists of the Human D1 Dopamine Receptor: Primary Screen for Potentiators (AID 488982)
Summary of the method: as §1

[13] = molecular target: D(1A) dopamine receptor (Homo sapiens) (UniProt P21728); assay: HTS Assay for Allosteric Agonists of the Human D1 Dopamine Receptor: Primary Screen for Antagonists (AID 488983);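 note: calcium flux response to an EC80 dopamine challenge measured with no-wash dye; nearly all actives have a fitted effect of over 65% in size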; note: potency is the fitted concentration of half-maximal effect
Summary of the method: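 Tetracycline-induced HEK293 T-REx D1 line, force-coupled to calcium flux, read with no-wash calcium dye. Compound added after 10 s baseline, read 180 s for agonism, then EC80 dopamine added and read a further 180 s.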

[14] = molecular target: M-phase phosphoprotein 8 (Homo sapiens) (UniProt Q99549); assay: qHTS Validation Assay for Inhibitors for MPP8 Chromodomain Interactions with Methylated Histone Tails (AID 488949); note: nearly all actives have a fitted effect of over 55% in size; note: potency is the fitted concentration of half-maximal effect
Summary of the method: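 AlphaScreen read-out: streptavidin donor and nickel chelate acceptor beads (final 10 ug/mL), 30 min in the dark at RT. Complex of 50 nM MPP8 and 50 nM b-H3(1-18)K9me3 peptide had been exposed to compounds for 30 min beforehand.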

[15] = qHTS Validation Assay to Find Inhibitors of Chronic Active B-Cell Receptor Signaling (AID 485345; active = well fitted curve in the direction sought with a large enough effect in the main read-out, with a control signal flat, not every such curve was filed as active)
Summary of the method: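 TMD8 ABC-DLBCL cells stably carrying doxycycline-inducible IkappaBalpha–green luciferase fusion plus unfused red luciferase; compounds 46 uM to 3 nM, 4 h at 37C with doxycycline. Corrected green/red luminescence ratio normalized to 10 uM MG-132 and basal cell wells; curves fitted.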

[16] = molecular target: Transient receptor potential cation channel subfamily V member 1 (Homo sapiens) (UniProt Q8NER1); assay: HTS Assay for Compounds that Act as Enhancers of the Vanilloid Receptor 1 (AID 488979)
Summary of the method: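 TRPV1 cells loaded with Fluo-8 calcium dye; compound added and Ca2+ signal (ex 480/em 520 nm) followed 3 min, then capsaicin at EC20 added and read 2 more min to detect enhancement.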

[17] = molecular target: Thioredoxin reductase 1, cytoplasmic (Rattus norvegicus) (UniProt O89049); assay: qHTS Assay for Inhibitors of Mammalian Selenoprotein Thioredoxin Reductase 1 (TrxR1) (AID 488773); conditions: Potency: inhibition;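 note: drop in NADPH fluorescence over an 8 min run after selenite addition; series mostly up to about 57 µM; nearly all actives have a fitted effect of over 40% in size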
Summary of the method: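 Steps: enzyme (90 nM) plus NADPH (400 uM final), 5 min at ~22 deg C; compound added, 15 min; selenite (400 uM final) added; fluorescence followed for 8 min. Concentration-response curves derived from the normalized delta values.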

[18] = molecular target: ATP-dependent 6-phosphofructokinase (Trypanosoma brucei brucei) (UniProt O15648); assay: qHTS Assay to Find Inhibitors of T. brucei phosphofructokinase: hit validation (AID 492961); note: potency is the fitted concentration of half-maximal effect
Summary of the method: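 Luminescence from ADP-Glo reports ADP generated as T. brucei PFK (1.25 nM) phosphorylates 0.5 mM fructose-6-phosphate using 0.1 mM ATP. Reactions ran 45 min at room temperature, pH 8.0.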

[19] = molecular target: Tyrosyl-DNA phosphodiesterase 1 (Homo sapiens) (UniProt Q9NUW8); assay: Confirmation Assay for Inhibitors of Tyrosyl-DNA Phosphodiesterase (TDP1) (AID 489007); conditions: recombinant human TDP1 enzymatic activity, dose-response; note: potency is the fitted concentration of half-maximal effect; nearly all actives have a fitted effect of over 40% in size
Summary of the method: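 Recombinant human Tdp1 (1 nM final), expressed in E. coli, preincubated 15 min with compound. Then 15 nM 5'-biotin/3'-phosphotyrosine-FITC DNA substrate added for 5 min at room temperature. AlphaScreen beads (10 ug/ml) added for 10 min; cleavage gives signal loss.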

[20] = molecular target: ATP-dependent 6-phosphofructokinase (Trypanosoma brucei brucei) (UniProt O15648); assay: qHTS Validation Assay to Find Inhibitors of T. brucei phosphofructokinase (AID 485368)
Summary of the method: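 Activity was read as ADP production by luminescence (ADP-Glo) after 45 min at room temperature. The enzyme was 1.25nM PFK in 0.1M TEA pH 8.0 with 0.5 mM F6P, 0.1mM ATP and 5 mM MgCl2. Compounds were titrated up to 57 uM and % activity normalized to no-enzyme and full-enzyme controls.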

Chain of Chromobox protein homolog 1 (Homo sapiens) (P83916 whole entry, looked up): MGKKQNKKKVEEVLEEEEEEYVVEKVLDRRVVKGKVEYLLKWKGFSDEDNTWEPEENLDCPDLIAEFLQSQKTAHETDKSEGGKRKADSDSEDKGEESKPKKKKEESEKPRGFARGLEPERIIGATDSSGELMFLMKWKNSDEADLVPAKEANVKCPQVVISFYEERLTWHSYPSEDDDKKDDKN
Chain of Transient receptor potential cation channel subfamily V member 1 (Homo sapiens) (Q8NER1 whole entry, looked up): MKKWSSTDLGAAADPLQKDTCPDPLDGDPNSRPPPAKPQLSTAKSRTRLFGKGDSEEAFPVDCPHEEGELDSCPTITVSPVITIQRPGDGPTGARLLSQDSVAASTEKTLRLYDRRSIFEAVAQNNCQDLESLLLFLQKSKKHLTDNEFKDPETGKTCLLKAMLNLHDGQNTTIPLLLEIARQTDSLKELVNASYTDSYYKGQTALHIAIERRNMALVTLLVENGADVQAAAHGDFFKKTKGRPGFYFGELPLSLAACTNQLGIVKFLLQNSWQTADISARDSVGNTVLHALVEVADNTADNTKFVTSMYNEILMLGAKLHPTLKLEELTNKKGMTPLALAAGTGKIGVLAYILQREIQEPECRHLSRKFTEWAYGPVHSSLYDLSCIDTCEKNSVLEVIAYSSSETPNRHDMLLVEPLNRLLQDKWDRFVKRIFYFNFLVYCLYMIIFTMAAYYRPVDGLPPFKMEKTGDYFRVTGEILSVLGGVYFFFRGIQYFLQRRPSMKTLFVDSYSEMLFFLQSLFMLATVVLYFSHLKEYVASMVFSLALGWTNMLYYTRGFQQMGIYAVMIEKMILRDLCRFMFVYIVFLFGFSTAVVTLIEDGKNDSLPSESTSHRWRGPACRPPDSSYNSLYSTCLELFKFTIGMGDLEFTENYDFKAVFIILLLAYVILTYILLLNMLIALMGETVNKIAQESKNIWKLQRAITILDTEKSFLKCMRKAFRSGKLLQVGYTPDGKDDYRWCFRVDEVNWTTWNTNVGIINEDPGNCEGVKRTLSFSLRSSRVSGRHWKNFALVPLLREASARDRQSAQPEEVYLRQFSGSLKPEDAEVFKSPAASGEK
Chain of Thioredoxin reductase 1, cytoplasmic (Rattus norvegicus) (O89049 whole entry, looked up): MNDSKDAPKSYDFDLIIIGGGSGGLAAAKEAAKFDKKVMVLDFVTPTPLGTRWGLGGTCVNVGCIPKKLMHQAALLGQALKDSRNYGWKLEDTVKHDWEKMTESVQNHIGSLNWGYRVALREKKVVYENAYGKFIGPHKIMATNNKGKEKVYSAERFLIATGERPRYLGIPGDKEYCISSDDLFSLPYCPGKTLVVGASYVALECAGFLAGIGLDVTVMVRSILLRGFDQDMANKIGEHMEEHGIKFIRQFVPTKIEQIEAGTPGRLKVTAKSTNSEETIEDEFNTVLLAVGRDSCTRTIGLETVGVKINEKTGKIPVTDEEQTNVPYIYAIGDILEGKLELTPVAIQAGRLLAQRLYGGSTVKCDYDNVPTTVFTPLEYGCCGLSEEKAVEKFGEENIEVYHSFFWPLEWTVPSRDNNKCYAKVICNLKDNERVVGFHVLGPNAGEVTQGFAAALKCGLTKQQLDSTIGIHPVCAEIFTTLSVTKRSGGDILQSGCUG
Chain of ATP-dependent 6-phosphofructokinase (Trypanosoma brucei brucei) (O15648 whole entry, looked up): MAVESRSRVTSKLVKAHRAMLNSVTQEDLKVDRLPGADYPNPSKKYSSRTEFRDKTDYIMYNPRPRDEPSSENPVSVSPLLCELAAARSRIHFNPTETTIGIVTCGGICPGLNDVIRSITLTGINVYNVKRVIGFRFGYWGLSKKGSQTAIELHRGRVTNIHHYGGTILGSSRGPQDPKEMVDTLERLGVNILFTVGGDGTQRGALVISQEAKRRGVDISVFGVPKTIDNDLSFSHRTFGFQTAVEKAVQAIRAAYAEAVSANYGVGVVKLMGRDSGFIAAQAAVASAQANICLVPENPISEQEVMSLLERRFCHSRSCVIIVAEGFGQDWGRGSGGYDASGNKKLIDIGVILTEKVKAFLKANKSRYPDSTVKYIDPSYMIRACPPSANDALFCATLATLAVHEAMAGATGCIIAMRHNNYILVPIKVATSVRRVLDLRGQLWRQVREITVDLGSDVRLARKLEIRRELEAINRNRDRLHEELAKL
Chain of M-phase phosphoprotein 8 (Homo sapiens) (Q99549 whole entry, looked up): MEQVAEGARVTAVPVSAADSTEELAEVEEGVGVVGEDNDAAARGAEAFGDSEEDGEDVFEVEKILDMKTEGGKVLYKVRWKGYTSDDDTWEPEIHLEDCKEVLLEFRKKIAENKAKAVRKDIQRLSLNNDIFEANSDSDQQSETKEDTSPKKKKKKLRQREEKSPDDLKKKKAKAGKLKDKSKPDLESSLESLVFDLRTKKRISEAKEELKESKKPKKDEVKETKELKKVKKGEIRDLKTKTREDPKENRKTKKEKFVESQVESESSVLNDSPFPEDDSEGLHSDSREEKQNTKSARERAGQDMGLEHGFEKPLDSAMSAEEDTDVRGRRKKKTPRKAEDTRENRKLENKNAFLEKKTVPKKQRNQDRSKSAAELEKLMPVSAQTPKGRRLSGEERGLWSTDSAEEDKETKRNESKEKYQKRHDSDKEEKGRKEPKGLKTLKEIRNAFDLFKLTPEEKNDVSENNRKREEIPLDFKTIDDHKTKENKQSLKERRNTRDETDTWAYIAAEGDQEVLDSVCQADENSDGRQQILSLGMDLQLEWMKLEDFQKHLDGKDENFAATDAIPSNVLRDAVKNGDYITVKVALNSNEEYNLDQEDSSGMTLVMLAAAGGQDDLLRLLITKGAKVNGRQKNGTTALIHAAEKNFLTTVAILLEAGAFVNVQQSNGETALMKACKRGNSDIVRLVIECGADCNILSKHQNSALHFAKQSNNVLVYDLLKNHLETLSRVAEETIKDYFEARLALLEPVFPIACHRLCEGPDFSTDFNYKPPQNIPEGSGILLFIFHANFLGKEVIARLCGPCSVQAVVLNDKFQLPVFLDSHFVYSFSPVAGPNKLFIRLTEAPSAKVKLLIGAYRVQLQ
Chain of Flap endonuclease 1 (Homo sapiens) (P39748 whole entry, looked up): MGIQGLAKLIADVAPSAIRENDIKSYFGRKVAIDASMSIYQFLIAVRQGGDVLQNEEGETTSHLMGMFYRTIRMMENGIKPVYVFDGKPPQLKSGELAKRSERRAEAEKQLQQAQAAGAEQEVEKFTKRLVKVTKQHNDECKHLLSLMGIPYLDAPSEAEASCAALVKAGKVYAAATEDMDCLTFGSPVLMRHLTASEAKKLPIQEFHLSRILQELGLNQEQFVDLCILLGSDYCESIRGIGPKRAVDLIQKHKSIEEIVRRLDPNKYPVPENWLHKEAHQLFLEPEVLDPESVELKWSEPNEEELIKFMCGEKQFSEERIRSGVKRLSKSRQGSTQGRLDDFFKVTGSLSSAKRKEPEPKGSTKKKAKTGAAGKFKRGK
Chain of Beta-2 adrenergic receptor (Homo sapiens) (P07550 whole entry, looked up): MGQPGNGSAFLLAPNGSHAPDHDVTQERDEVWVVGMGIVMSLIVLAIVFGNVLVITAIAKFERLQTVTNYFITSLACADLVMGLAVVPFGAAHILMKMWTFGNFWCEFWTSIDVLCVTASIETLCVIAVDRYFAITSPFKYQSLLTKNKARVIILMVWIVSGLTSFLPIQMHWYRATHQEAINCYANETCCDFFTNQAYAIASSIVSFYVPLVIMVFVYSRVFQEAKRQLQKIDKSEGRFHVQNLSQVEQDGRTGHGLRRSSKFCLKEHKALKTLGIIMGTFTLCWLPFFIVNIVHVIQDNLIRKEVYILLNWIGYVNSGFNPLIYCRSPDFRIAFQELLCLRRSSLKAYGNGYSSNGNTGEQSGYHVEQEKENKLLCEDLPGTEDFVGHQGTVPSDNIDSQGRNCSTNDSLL
Chain of Tyrosyl-DNA phosphodiesterase 1 (Homo sapiens) (Q9NUW8 whole entry, looked up): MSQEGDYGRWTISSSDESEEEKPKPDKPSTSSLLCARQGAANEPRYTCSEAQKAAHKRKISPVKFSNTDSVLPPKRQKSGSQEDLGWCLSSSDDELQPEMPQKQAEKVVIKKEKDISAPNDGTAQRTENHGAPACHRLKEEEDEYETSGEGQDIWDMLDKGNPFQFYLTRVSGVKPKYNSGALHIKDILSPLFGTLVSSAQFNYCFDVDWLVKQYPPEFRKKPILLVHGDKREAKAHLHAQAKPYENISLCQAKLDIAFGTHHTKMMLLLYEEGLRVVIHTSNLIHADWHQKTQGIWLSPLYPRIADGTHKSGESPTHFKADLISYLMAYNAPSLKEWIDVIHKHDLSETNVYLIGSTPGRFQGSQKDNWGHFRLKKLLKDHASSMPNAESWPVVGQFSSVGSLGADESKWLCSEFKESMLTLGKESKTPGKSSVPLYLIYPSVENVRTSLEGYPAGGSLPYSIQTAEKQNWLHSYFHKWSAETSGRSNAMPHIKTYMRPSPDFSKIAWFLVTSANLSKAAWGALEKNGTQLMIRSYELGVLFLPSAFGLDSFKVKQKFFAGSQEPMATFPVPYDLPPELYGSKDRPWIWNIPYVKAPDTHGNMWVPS
Chain of Methanococcus maripaludis chaperonin (MmCpn) (Q6LX38 1-543): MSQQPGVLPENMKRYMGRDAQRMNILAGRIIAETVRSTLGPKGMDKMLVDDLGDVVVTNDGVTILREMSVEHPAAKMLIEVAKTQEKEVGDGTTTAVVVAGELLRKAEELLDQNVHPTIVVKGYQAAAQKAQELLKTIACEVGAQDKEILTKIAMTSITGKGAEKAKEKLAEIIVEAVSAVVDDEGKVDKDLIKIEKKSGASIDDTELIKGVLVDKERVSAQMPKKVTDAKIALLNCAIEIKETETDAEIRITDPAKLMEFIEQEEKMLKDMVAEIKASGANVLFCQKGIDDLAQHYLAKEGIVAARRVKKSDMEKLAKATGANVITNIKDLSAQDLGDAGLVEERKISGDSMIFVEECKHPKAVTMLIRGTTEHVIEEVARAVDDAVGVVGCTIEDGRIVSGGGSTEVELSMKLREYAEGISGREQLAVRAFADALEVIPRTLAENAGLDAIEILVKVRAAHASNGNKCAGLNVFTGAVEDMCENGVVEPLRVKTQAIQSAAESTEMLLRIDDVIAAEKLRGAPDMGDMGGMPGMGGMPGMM

Row | Structure (SMILES) | Potency [1] | outcome [2] | outcome [3] | Potency [4] | Potency [5] | outcome [6] | Potency [7] | Potency [8] | outcome [9] | outcome [10] | Potency [11] | Potency [12] | Potency [13] | Potency [14] | Potency [15] | outcome [16] | Potency [17] | Potency [18] | Potency [19] | Potency [20]
1 | CCCNCC(O)COc1ccccc1C(=O)CCc1ccccc1 (centres undefined) | inactive | inactive | inactive | 2.62 µM (active) | 2.33 µM (active) | inactive | inactive | inactive | inactive | inactive | inactive | inactive | 10 µM (active) |  |  |  |  |  |  | 
2 | Clc1ccc2c(c1)C(N1CCNCC1)=Nc1ccccc1O2 | inactive | inactive | inactive |  |  | inactive | inactive |  | inactive | inactive |  | inactive |  | inactive |  |  |  |  |  | 
3 | CCc1cccc2c3c([nH]c12)C(CC)(CC(=O)O)OCC3 (centres undefined) | inactive |  | inactive | inactive | inactive | inactive | inactive | inactive | inactive | inactive | inactive | inactive | inactive | inactive | inactive | inactive |  |  |  | 
4 | O=C(Nc1ccc([N+](=O)[O-])cc1Cl)c1cc(Cl)ccc1O | inactive | inactive | inactive |  |  | inactive | inactive | inactive | inactive | inactive | inactive | inactive |  | inactive |  | inactive |  |  |  | 
5 | COc1ccccc1OCCNCC(O)COc1cccc2[nH]c3ccccc3c12 (centres undefined) | inactive | inactive |  |  |  | inactive | inactive |  | inactive |  | inactive | inactive | 8.91 µM (active) | inactive |  |  | inactive | inactive |  | 
6 | O=c1c(-c2ccc(O)cc2)coc2cc(O)cc(O)c12 | inactive | inactive | inactive |  |  | inactive | inactive | inactive | inactive | inactive | inactive | inactive | inactive | inactive |  | inactive | inactive |  |  | 
7 | COc1cc2nc(N3CCN(C(=O)C4COc5ccccc5O4)CC3)nc(N)c2cc1OC (centres undefined) | inactive | inactive | inactive | 3.29 µM (active) | 4.15 µM (active) | inactive |  |  | inactive | inactive | inactive | inactive |  | inactive |  | inactive | inactive |  |  | 
8 | Cc1ccc(C(=O)Nc2ccc(S(=O)(=O)O)c3cc(S(=O)(=O)O)cc(S(=O)(=O)O)c23)cc1NC(=O)c1cccc(NC(=O)Nc2cccc(C(=O)Nc3cc(C(=O)Nc4ccc(S(=O)(=O)O)c5cc(S(=O)(=O)O)cc(S(=O)(=O)O)c45)ccc3C)c2)c1 | 7.52 µM (active) |  | inactive | inactive | inactive | inactive | 0.336 µM (active) | 2 µM (active) | inactive | inactive | inactive | inactive | inactive | 8.91 µM (active) and 1.89 µM (active) | inactive | inactive |  | 7.08 µM (active) | 2.51 µM (active) and 5.62 µM (active) and 1.26 µM (active) | 
9 | NC(=O)NO | inactive |  | inactive | inactive | inactive |  | inactive | inactive | inactive | inactive | inactive | inactive | inactive | inactive | inactive | inactive |  |  |  | inactive
